# Mtb RmlCD inh = blocks M. tuberculosis RmlC and RmlD coupled enzymes; hit rate 0.03% among 160,000; P9WH09+P9WH11; RmlC+RmlD coupled enzyme assay, percent inhibition; primary screen in compound mixtures; inhibition, % at 3.6 µM; in the data active means inhibition mostly above about 34%, no sharp cut-off
# Target sequence (P9WH09 whole entry, looked up): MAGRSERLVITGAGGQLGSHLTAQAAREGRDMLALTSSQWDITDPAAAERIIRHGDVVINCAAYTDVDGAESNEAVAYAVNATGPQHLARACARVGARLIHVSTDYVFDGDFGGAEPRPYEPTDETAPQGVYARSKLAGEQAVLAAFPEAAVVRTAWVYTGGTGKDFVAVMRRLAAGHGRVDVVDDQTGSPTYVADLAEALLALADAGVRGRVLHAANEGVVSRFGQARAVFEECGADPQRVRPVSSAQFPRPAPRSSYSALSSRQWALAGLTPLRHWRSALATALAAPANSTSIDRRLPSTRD
# Target sequence (P9WH11 whole entry, looked up): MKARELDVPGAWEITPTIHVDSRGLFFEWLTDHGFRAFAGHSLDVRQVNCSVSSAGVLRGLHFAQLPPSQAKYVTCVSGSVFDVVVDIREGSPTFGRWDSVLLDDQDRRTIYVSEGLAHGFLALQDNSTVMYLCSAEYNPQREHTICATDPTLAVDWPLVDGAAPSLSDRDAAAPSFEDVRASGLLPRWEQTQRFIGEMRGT
# YopH inh = blocks Yersinia enterocolitica YopH tyrosine phosphatase. fluorescence Ex485/Em525. hit rate 0.16% among 140,000. AID 898. inhibition, % (no concentration beside the values); in the data active means inhibition above about 50%
# * = called active by the depositor; . = not tested or not shown. Shown is part of a subset that was picked to be rich in hits.
SMILES,Mtb RmlCD inh,YopH inh
O=C1C(=O)c2c(C(=O)c3ccccc3)coc2-c2ccccc21,9,75*
COc1ccc2c(c1)CCc1c-2nc2ccccc2c1N1CCOCC1,7,.
O=C(Nc1cccc(S(=O)(=O)N2CCOCC2)c1)c1c2c(nc3ccccc13)CCC2,4,-16
Cc1[nH]n(-c2ccccc2)c(=O)c1Sc1ccc(Cl)cc1,4,-1
NC(=O)c1ccccc1OC1CCC1,-10,.
COc1ccc(CCNC(=O)CN2C(=O)c3ccccc3S2(=O)=O)cc1OC,2,-2
O=C(CSc1c(F)c(F)cc(F)c1F)Nc1ccc(C2SCCS2)cc1,-10,.
O=C(Cc1cccs1)Nc1nnc(SCc2ccc(C(F)(F)F)cc2)s1,8,-11
CC1(C)COC(/C=C/c2ccc([N+](=O)[O-])cc2)=N1,7,52*
Cc1ccc(C(=O)c2c(C)oc3c2C(=O)C(=O)c2ccccc2-3)cc1,.,69*
Cc1c(Br)cc(C(=O)OC2CCN(C)CC2)c(C)c1C,17,54*
CS(=O)(=O)N1CCN(C(=O)Cc2ccccc2Cl)CC1,-12,.
O=S(=O)(c1ccc2ccccc2c1)N1CCC(c2nc(-c3ccncc3)no2)CC1,.,50*
COc1ccc(-c2cc(C(F)(F)F)n3nc(C(=O)Nc4cc(C)on4)cc3n2)cc1OC,10,-28
CC1(/[N+]([O-])=C/c2ccc(F)cc2)CCCCC1=O (configuration not stated),-4,.
O=C(c1ccco1)N1CCN(CC(=O)N2CCCc3c2c(=O)oc2ccc(O)cc32)CC1,13,53*
COc1ccc(-c2ccnc3c(C#N)cnn23)cc1,44*,.
[O-]/[N+](=C\c1ccncc1)c1ccccc1,3,59*
C/C(=N\Nc1nc(N2CCCCC2)nc(N2CCOCC2)n1)c1ccccc1O,-5,.
O=C(Nc1cccc(Cl)c1)Nc1nnc(CC2=CCCCC2)s1,5,-24
Cc1nnn(C23CC4CC(CC(CC(=O)Nc5ccc(C)c(C)c5)(C4)C2)C3)n1,-8,-23
O=C(CN1CCC(C(=O)c2cccc(Cl)c2)CC1)Nc1ccc(C(=O)O)cc1,4,.
O=C(NC1CCCC1)C1CCN(c2cnccn2)CC1,-2,.
COc1ccc(C(=O)OC2CCN(C)CC2)cc1,.,3
Cc1nc2c(=O)n(C)c(=O)nc-2n(C)n1,.,101*
SMILES,Mtb RmlCD inh,YopH inh
CCCCn1c(-c2cccs2)nc2nc3ccccc3nc21,.,-21
CCOc1cc(C(=S)N2CCOCC2)ccc1OC,.,12
CCn1c(C)nc2cc(C(=O)N/N=C(\C)c3ccc(OC)cc3O)ccc21,37*,.
O=C(NCCN1CCOCC1)c1ccncc1,-6,-31
CCOC(=O)c1c(C)[nH]c(C(=O)N2CCN(c3ccc(OC)cc3)CC2)c1C,-11,.
CSc1nsc(/C=C/Nc2ccc(Cl)cc2)c1C#N,.,56*
Cc1cccc(N(CC(=O)NCc2ccco2)C(=O)CCC(=O)Nc2nccs2)c1,-6,.
O=[N+]([O-])c1ccc(OCC2CC(c3ccccc3)=NO2)cc1 (configuration not stated),8,.
Cn1nc(-c2ccc(Cl)cc2)nc2c(=O)n(C)c(=O)nc1-2,.,101*
Cc1cc(C)nc(SCC(=O)Nc2sc3c(c2C#N)CCC(C)C3)n1 (configuration not stated),.,93*
COC1=C(Nc2ccc(OC)cc2)C(=O)c2ccccc2C1=O,-12,-19
Cc1ccc(S(=O)(=O)N(C)CCCC(=O)NC(C)(C)C)cc1,9,.
CCCCn1c(NC(=O)c2ccccc2)c(C#N)c2nc3ccccc3nc21,.,60*
O=C1NCCCC2c3c(cc(Br)c(O)c3Br)OC12N1CCOCC1 (configuration not stated),101,-51
CCC(=O)N(C1=C(NC)C(=O)c2ccccc2C1=O)C(C)C,-3,.
C=CCN(C(=O)CSC1=NC(=O)CN1C(C)=O)c1nc(C)c(-c2ccccc2)s1,-10,.
CC(=C/C(=O)O)/C=C/c1ccc([N+](=O)[O-])cc1,8,-12
COc1ccc(C(=O)N/C(=C\c2cn(C)c3ccccc23)C(=O)OCC(C)C)cc1,3,-3
COc1ccc(-c2cc3nc4n(c(=O)c3s2)CCC4)cc1,77*,-8
CCOCCN1CCN(C(=O)CN2CCCC2=O)CC1,6,-11
C1CCc2nc3c(nc2C1)CCCC3,70,.
CN(C(=O)Nc1ccccc1)C1CCS(=O)(=O)C1 (configuration not stated),.,-9
O=C(CN1C(=O)C2CC=CCC2C1=O)Nc1nnc(SCc2ccc(Cl)cc2)s1 (configuration not stated),-3,76*
CN(C(=O)COc1ccc(C(C)(C)C)cc1)C1CCS(=O)(=O)C1 (configuration not stated),-10,54*
COc1ccc(OC)c(-c2c3cc(O)c(=O)cc-3oc3cc(O)c(O)cc23)c1,6,55*
SMILES,Mtb RmlCD inh,YopH inh
COc1ccc(C(CNC(=O)c2ccccc2SC)N(C)C)cc1 (configuration not stated),-10,.
COCCCn1c(=O)/c(=C\c2ccccc2OC(F)F)s/c1=C(/C#N)C(=O)NC(C)C,-8,-16
Cc1cccn2c(=O)c(C=Nc3ccccc3)c(NCCO)nc12,55*,-46
C/C(=N/NC(=O)CN1CCN(S(=O)(=O)c2ccc(C)cc2)CC1)c1ccco1,10,.
Cc1cc(N2CCCc3ccccc32)n2ncnc2n1,6,-5
CCCCNc1cc(NC(C)=O)cc2cc(OC)c(OC)cc12,18,80*
CCc1ccc(OCC(=O)N(C)C2CCS(=O)(=O)C2)cc1 (configuration not stated),.,-26
COC(=O)c1ccc(Cl)c(NC(=O)CN2CCN(Cc3ccccc3)CC2)c1,.,64*
Cc1cc(=O)oc2ccc(OC(=O)CC(C)C)cc12,16,.
O=C1C=Cc2ccccc2C1=O,.,63*
Cc1ccc(C(c2sc3nc(C)nn3c2O)N2CCOCC2)cc1 (configuration not stated),-8,64*
O=C1C(=O)c2ccc(-c3ccccc3)cc2-c2ccccc21,.,77*
N#C/C(=C\c1cccnc1)c1nc2ccccc2[nH]1,14,.
CCOC(=O)N/N=C/c1ccc(N(CC)CC)cc1O,5,-26
Cc1cccc(N2CN(Cc3ccco3)CNC2=S)c1,.,-20
O=C1NCCCC2c3cc(O)c4ccccc4c3OC12N1CCCCC1 (configuration not stated),.,75*
COc1ccc(Cc2nccc3cc(OC)c(OC)cc23)cc1OC,.,67*
COC(=O)C1=C(Nc2cc(Cl)cc(Cl)c2)CSC1,2,.
CC(=O)Nc1sc(N/N=C/c2ccc(N(C)C)cc2)nc1-c1ccc(C)cc1,64*,.
COc1ccc(C(=O)Nc2ccccc2C(=O)N2CCCCC2C)cc1 (configuration not stated),-6,.
CSc1nsc(/C=C/Nc2ccc(F)cc2)c1C#N,5,.
S=c1[nH]cnc2sc(Nc3ccccc3)nc12,-55,.
Cc1ccc2c(c1)c1ncnc(N3CCOCC3)c1n2C,96*,-35
COc1cccc(OCCc2c(C)n[nH]c2C)c1,4,-20
COC(=O)c1sccc1NC(=S)N1CCN(c2cccc(C)c2C)CC1,-33,-29
COc1ccccc1N1C(C)=CC(=C(C#N)c2nc3ccccc3s2)C=C1C,-8,70*
